From PubChem BioAssay (Tox21) come the findings set out here.

Assay [1] is described as follows: qHTS assay to test for compound auto fluorescence at 535 nm (green) in HEK293 cells (AID 720680).
Assay [2] is described as follows: qHTS assay to test for compound auto fluorescence at 460 nm (blue) in HEK293 cell free culture (AID 720681). The gist of the method:
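Compounds were added to cell-free DMEM with 10% FBS and fluorescence read directly. The blue channel used 405 nm excitation and 460 nm emission, with triamterene as the reference fluorophore.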

Assay [3] in a line: qHTS assay to test for compound auto fluorescence at 535 nm (green) in HEK293 cell free culture (AID 720682). The gist of the method:
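Cell-free medium (DMEM, 10% FBS) receives compound or DMSO by pintool. Plate read directly at Ex 485/Em 535 nm. Signal converted to fluorescein equivalency.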

A short description of assay [4]: qHTS assay to test for compound auto fluorescence at 590 nm (red) in HepG2 cell free culture (AID 720684). In short, it runs like this:
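Rose Bengal sodium served as the reference for red signal. Test compounds were dispensed into serum-containing MEM (10% FBS) without cells, and plates were read at 540/590 nm.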

Assay [5] can be described thus: qHTS assay to test for compound auto fluorescence at 460 nm (blue) in HepG2 cell free culture (AID 720685). In short, it runs like this: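 Cell-free plates of MEM plus 10% FBS received 23 nL compound or DMSO vehicle; blue-channel (405/460 nm) intensity scored against triamterene as reference fluorophore.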
Assay [6] can be described thus: qHTS assay to test for compound auto fluorescence at 535 nm (green) in HepG2 cell free culture (AID 720686).
A short description of assay [7]: qHTS assay to test for compound auto fluorescence at 460 nm (blue) in HepG2 cells (AID 720687). The gist of the method:
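HepG2 cells in MEM with 10% FBS, attached overnight at 37 C, were exposed to compound or DMSO for 1 hr at 37 C, 5% CO2. Blue fluorescence was read at 405/460 nm, with triamterene as reference fluorophore.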

Assay [8] addresses Glucocorticoid receptor (Homo sapiens) (UniProt P04150). Nature of the assay: qHTS assay to identify small molecule agonists of the glucocorticoid receptor (GR) signaling pathway (AID 720691; active = well fitted activation curve with a large enough effect in the signal ratio in the repeat runs, not every such curve was filed as active; the % refers to the signal ratio). The gist of the method:
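Compounds in DMSO, alongside positive controls, were added to GR-bla HeLa reporter cells and incubated 18 h at 37 C; GRE-driven beta-lactamase was detected by fluorescence after 2 h with FRET substrate at room temperature.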

Assay [9] has the same target. Nature of the assay: qHTS assay to identify small molecule antagonists of the glucocorticoid receptor (GR) signaling pathway (AID 720692; active = well fitted inhibition curve with a large enough effect in the signal ratio in the repeat runs, not every such curve was filed as active; the % refers to the signal ratio). In short, it runs like this: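 In a 1536-well cell format, compounds were added 4 h after seeding GR-bla HeLa cells, together with dexamethasone at 5 nM final; reporter activity was measured by FRET-substrate fluorescence following 18 h at 37 C.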

Assay [10] can be described thus: qHTS assay to identify small molecule antagonists of the glucocorticoid receptor (GR) signaling pathway - cell viability counter screen (AID 720693). Also: nearly all actives have a fitted effect of over 55% in size.
Assay [11] can be described thus: qHTS assay for identifying genotoxic compounds that show differential cytotoxicity against isogenic chicken DT40 cell lines with known DNA damage response pathways - wild type cell line (AID 743012). Also: nearly all actives have a fitted effect of over 60% in size. In short, it runs like this:
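Viability of DNA repair-proficient chicken DT40 cells was assessed by CellTiter-Glo luminescence following 40 h compound exposure at 37 C/5% CO2.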

Assay [12] is described as follows: qHTS assay for identifying genotoxic compounds that show differential cytotoxicity against isogenic chicken DT40 cell lines with known DNA damage response pathways - Rev3 mutant cell line (AID 743014). Also: nearly all actives have a fitted effect of over 55% in size.
Assay [13] in a line: qHTS assay to identify small molecule antagonists of the androgen receptor (AR) signaling pathway - cell viability counter screen (AID 743033; also: nearly all actives have a fitted effect of over 45% in size).
The nature of assay [14]: qHTS assay to test for compound auto fluorescence at 590 nm (red) in HEK293 cell free culture (AID 720683). The gist of the method:
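Cell-free wells of DMEM with 10% FBS received compound, and intrinsic fluorescence was read at excitation/emission 540/590 nm. Values expressed as equivalence to Rose Bengal sodium.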

Assay [15] in a line: qHTS assay for identifying genotoxic compounds that show differential cytotoxicity against isogenic chicken DT40 cell lines with known DNA damage response pathways - Rad54/Ku70 mutant cell line (AID 743015). Also: nearly all actives have a fitted effect of over 60% in size. Also: potency is read from the fitted curve at half-maximal effect.
For assay [16], the target named is Androgen receptor (Homo sapiens) (UniProt P10275). Nature of the assay: qHTS assay to identify small molecule antagonists of the androgen receptor (AR) signaling pathway (AID 743035; active = well fitted inhibition curve with a large enough effect in the signal ratio in the repeat runs, not every such curve was filed as active; the % refers to the signal ratio). The gist of the method: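 Reporter HEK293 cells were exposed to compounds and R1881 overnight (16 h, 37C); beta-lactamase activity was then quantified by FRET fluorescence.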
Assay [17] shares this target. As to the kind of experiment: qHTS assay to identify small molecule agonists of the androgen receptor (AR) signaling pathway (AID 743036; active = well fitted activation curve with a large enough effect in the signal ratio in the repeat runs, with a control signal flat, not every such curve was filed as active; the % refers to the signal ratio). In short, it runs like this:
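AR-bla HEK293 cells, 2,000/well; 4 h preincubation 37C/5% CO2; compound (DMSO) 16 h at 37C; LiveBLAzer B/G FRET substrate 2 h RT; fluorescence intensity read-out.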

For assay [18] the target is unchanged. As to the kind of experiment: qHTS assay to identify small molecule agonists of the androgen receptor (AR) signaling pathway using the MDA cell line (AID 743040; also: nearly all actives have a fitted effect of over 20% in size). In short, it runs like this: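 Luciferase read-out, ONE-Glo, 30 min RT. Cells: MDA-kb2 AR-luc, MMTV promoter with AR and GR response elements. Compound exposure 16 h, 37C, 0% CO2, after 5 h pre-incubation. qHTS agonist mode.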

Assay [19] can be described thus: qHTS assay to identify small molecule antagonists of the androgen receptor (AR) signaling pathway using the MDA cell line - cell viability counter screen (AID 743041; also: nearly all actives have a fitted effect of over 45% in size). The gist of the method:
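Cytotoxicity counter screen: MDA-kb2 AR-luc cells, compound + R1881, 16 h, 37C, 0% CO2; CellTiter-Fluor added at 15.5 h, fluorescence read after 30 min.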

The target in assay [20] is Androgen receptor (Homo sapiens) (UniProt P10275). As to the kind of experiment: qHTS assay to identify small molecule antagonists of the androgen receptor (AR) signaling pathway using the MDA cell line (AID 743042; also: nearly all actives have a fitted effect of over 55% in size). The gist of the method:
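MDA-kb2 breast carcinoma cells carrying MMTV-luciferase (AR/GR responsive) were co-treated with compounds and the agonist R1881 for 16 h at 37C. Inhibition read as ONE-Glo luminescence; CellTiter-Fluor fluorescence measured in parallel for cytotoxicity.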

Values without a mark were called inactive. Results filed as inconclusive are left out. Calls of active or inactive are those of the source. Unless noted, calls follow the shape of the dose curve; as a rule, active = well fitted curve in the direction sought with a large enough effect in the repeat runs; inconclusive = weak or mixed curves; inactive = no such curve, though single readings can be large; an effect the other way counts as inactive or inconclusive.
% is scaled to controls: 0 for no effect and ±100 for the full control effect.

Chain of Androgen receptor (Homo sapiens) (P10275 whole entry, looked up): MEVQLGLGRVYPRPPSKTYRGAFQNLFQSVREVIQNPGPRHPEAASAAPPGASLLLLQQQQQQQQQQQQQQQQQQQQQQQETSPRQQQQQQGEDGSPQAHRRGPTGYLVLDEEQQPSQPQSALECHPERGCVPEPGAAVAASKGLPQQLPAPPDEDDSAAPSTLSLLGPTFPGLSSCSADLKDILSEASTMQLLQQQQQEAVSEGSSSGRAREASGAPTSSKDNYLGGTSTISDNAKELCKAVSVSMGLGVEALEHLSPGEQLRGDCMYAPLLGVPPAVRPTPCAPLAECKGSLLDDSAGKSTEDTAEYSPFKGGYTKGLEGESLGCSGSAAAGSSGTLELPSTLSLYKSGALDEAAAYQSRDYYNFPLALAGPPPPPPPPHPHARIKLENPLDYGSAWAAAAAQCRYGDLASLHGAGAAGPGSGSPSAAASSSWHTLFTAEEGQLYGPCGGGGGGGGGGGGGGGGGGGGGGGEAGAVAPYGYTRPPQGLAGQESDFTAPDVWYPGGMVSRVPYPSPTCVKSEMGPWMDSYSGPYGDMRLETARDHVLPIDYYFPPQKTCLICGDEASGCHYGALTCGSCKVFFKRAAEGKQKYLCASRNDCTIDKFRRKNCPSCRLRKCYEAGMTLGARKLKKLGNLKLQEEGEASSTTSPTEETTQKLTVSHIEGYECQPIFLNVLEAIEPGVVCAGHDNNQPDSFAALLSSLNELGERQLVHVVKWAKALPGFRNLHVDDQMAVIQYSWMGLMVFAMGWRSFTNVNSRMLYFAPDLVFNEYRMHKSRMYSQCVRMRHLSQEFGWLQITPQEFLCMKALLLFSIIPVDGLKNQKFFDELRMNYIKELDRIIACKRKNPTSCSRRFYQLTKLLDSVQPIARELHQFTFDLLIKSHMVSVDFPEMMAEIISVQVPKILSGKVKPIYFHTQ
Chain of Glucocorticoid receptor (Homo sapiens) (P04150 whole entry, looked up): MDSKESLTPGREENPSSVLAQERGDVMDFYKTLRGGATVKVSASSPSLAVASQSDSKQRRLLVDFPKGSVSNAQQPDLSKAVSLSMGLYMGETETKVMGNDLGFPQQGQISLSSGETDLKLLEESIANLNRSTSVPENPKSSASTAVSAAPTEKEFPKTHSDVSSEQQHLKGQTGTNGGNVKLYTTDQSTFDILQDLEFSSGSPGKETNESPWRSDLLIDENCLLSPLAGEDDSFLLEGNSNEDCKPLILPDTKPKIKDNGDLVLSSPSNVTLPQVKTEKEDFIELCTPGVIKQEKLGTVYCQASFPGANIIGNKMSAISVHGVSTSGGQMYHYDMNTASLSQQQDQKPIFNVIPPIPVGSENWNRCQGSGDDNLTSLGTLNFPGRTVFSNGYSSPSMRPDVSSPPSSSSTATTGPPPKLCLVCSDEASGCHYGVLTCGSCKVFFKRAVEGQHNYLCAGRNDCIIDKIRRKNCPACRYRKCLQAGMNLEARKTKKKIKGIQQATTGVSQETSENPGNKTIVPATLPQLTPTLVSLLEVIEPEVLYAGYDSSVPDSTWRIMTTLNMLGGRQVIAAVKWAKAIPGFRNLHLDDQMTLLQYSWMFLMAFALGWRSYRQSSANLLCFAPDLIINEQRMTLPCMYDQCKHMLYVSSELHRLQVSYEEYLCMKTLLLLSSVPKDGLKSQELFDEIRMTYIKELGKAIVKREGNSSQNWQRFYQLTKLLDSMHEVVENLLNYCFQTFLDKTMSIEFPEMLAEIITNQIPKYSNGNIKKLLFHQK

For `CC(=O)CCCCn1c(=O)c2c(ncn2C)n(C)c1=O`, the fluorescence, % of fluorescein in assay [1] is 0.0863% [at 18.6 µM]. The fluorescence, % of fluorescent control in assay [2] is 0.0365% [at 18.6 µM]; in assay [5] it was 0.0657% [at 18.6 µM]; in assay [7], 0.0705% [at 18.6 µM]. The activity change in [3] is 0.0172% [at 18.6 µM]. Besides, the fluorescence, % of Rose Bengal in [4] is -0.221% [at 18.6 µM]. Moreover, the fluorescence, % of fluorescein control in assay [6] is -0.0364% [at 18.6 µM]. The Potency result in assay [8], in [11] and in assay [12] was “inactive” throughout. The result in assay [9] and in assay [10] was inactive.

On to `C[C@H](CCC(=O)O)[C@H]1CC[C@H]2[C@@H]3C(=O)C[C@@H]4CC(=O)CC[C@]4(C)[C@H]3CC(=O)[C@]12C`, for which the molecule was classed as inactive in [1], in assay [2], in assay [3], in assay [4], in assay [5] and in assay [6]. Moreover, the molecule was classed as inactive in assay [7], in assay [9] and in assay [10]. Also, the Potency entry in assay [8], in assay [11], in assay [12] and in assay [13] was “inactive” each time.

For `CCOc1cc([N+](=O)[O-])c(OCC)cc1N1CCOCC1`, the outcome in [1], in assay [2], in assay [3], in assay [14], in [4] and in assay [5] was inactive. Further, the molecule was classed as inactive in assay [6] and in assay [7]. Besides, the Potency result in assay [11], in assay [15] and in assay [13] was “inactive” in each case.

For `Cc1cccc(C)c1NC(=O)c1ccccc1C(=O)O`, the molecule was classed as inactive in assay [1], in assay [2], in assay [3], in assay [4], in assay [5] and in [6]. In addition, the outcome in [7], in assay [9], in [10], in [17] and in [18] was inactive. Also, the Potency entry in assay [11], in [12], in assay [15], in assay [13], in assay [16] and in assay [19] was “inactive” throughout. Besides, the Potency entry in [20] was “inactive”.

Take `C=C(C)C(=O)OCCN(CC)CC`: the result in [1], in assay [2], in assay [14], in assay [4], in [5] and in [6] was inactive. Besides, the molecule was called inactive in [7], in assay [9], in assay [10], in assay [17] and in [18]. The Potency result in assay [8], in [11], in assay [12], in assay [15], in [13] and in [19] was “inactive” each time. Also, the Potency entry in assay [20] is “inactive”.

As to `O=C(O)c1ccc(Cl)cc1Cl`, the outcome in [1], in [2], in [3], in assay [4], in [5] and in assay [6] was inactive. The result in assay [7], in assay [9] and in assay [10] was inactive. The Potency entry in [11], in [12], in assay [13] and in assay [19] was “inactive” each time.

As to `CCCOC(=O)C(C)O` (centres undefined), the outcome in assay [1], in assay [2], in assay [3], in assay [14], in assay [4] and in [5] was inactive. Also, the call in [6], in assay [7], in [17] and in [18] was inactive. The Potency entry in assay [16], in assay [19] and in [20] was “inactive” each time.

Take `N[C@@H](CCC(=O)Nc1ccc([N+](=O)[O-])cc1)C(=O)O`: the result in assay [1], in assay [2], in assay [3], in assay [4], in assay [5] and in assay [6] was inactive. For the same molecule, the molecule was classed as inactive in assay [7], in assay [9], in assay [17] and in assay [18]. Moreover, the Potency result in assay [8], in assay [12], in [15], in assay [13], in assay [16] and in [20] was “inactive” in each case.

For the molecule `CC(C)C[C@H](NC(=O)CNC(=O)[C@H](Cc1ccc(O)cc1)NC(=O)[C@H](CO)NC(=O)[C@H](Cc1c[nH]c2ccccc12)NC(=O)[C@H](Cc1cnc[nH]1)NC(=O)[C@@H]1CCC(=O)N1)C(=O)N[C@@H](CCCN=C(N)N)C(=O)N1CCC[C@H]1C(=O)NCC(N)=O` (stereo in doubt), the call in [1], in assay [2], in assay [3], in [4], in assay [5] and in assay [6] was inactive. In addition, in assay [7], the molecule was classed as inactive. In addition, the Potency result in [11], in assay [12], in assay [15] and in assay [13] was “inactive” in each case.

As for `Cc1ccccc1OCC(O)CO` (centres undefined), the molecule was called inactive in [1], in [2], in assay [3], in assay [4], in assay [5] and in assay [6]. Also, the outcome in assay [7], in assay [9] and in assay [10] was inactive. For the same molecule, the Potency result in assay [11], in assay [12], in assay [15], in assay [13] and in assay [19] was “inactive” each time.

As for `O=S(=O)(O)c1cc(O)c2ccc(Nc3ccccc3)cc2c1`, the outcome in assay [1], in [2], in assay [3], in [4], in [5] and in assay [6] was inactive. Besides, the call in assay [7] and in assay [10] was inactive. In addition, the Potency result in assay [12], in [15], in assay [13] and in assay [19] was “inactive” in each case.

As for `CCCC/C=C/C=C\C=O`, the molecule was called inactive in [1], in [2], in [3], in assay [4], in [5] and in assay [6]. Also, the result in assay [7], in assay [10], in assay [17] and in assay [18] was inactive. Further, in [15], the Potency was 61.1 µM (active). Further, the Potency result in assay [19] and in assay [20] was “inactive” in each case.

Regarding `CCOC(=O)[C@H](CCc1ccccc1)N[C@@H](C)C(=O)N1C(=O)N(C)C[C@H]1C(=O)O`, the result in assay [1], in assay [2], in assay [3], in assay [4], in assay [5] and in [6] was inactive. Also, the molecule was called inactive in assay [7]. Moreover, the Potency result in assay [11], in assay [15], in assay [13] and in assay [19] was “inactive” in each case.

Turning to `COc1ccc(OC)c(Cl)c1`, the outcome in assay [1], in assay [2], in assay [3], in assay [4], in assay [5] and in [6] was inactive. The result in assay [7], in assay [17] and in assay [18] was inactive. Moreover, the Potency entry in assay [11], in [12], in assay [13], in assay [19] and in assay [20] was “inactive” each time.

Take `CC(C)=CCOC(=O)c1ccccc1`: the call in [1], in [2], in assay [14], in [4], in assay [5] and in assay [6] was inactive. The outcome in assay [7], in assay [9] and in assay [10] was inactive. Also, the Potency result in [8], in [11], in [12], in assay [15], in [13] and in assay [19] was “inactive” each time.
